This note sets out measurements from the supplement of paper PMC11001985.

Compound in this assay: C#CCNC(=O)CCSSCCC(=O)NCCc1ccc(C=O)c(C=O)c1
In words: lysine labeling ratio R10:1 (500 µM / 50 µM probe), SILAC-ABPP in living cells; higher = lower intrinsic lysine reactivity toward the probe, active = 2 or less. The settings on record: HeLa; probe concentrations 500 vs 50 µM. In a few lines:
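SILAC light and heavy living HeLa cells in PBS at room temperature were labelled with 50 µM or 500 µM of an alkyne-tagged, disulfide-linked lysine probe, with forward and reverse label swaps. Mixed lysates were clicked to biotin-azide, trypsin-digested, captured on neutravidin, DTT-released, alkylated and analysed by LC-MS/MS on a TIMS-TOF Pro. R is the filtered median high-probe/low-probe MS1 peptide ratio per lysine, then the median across forward and reverse replicates. Ratios are capped at 20.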

Values without a mark were called inactive.

Chain of UniProt Q15149 (Q15149 whole entry): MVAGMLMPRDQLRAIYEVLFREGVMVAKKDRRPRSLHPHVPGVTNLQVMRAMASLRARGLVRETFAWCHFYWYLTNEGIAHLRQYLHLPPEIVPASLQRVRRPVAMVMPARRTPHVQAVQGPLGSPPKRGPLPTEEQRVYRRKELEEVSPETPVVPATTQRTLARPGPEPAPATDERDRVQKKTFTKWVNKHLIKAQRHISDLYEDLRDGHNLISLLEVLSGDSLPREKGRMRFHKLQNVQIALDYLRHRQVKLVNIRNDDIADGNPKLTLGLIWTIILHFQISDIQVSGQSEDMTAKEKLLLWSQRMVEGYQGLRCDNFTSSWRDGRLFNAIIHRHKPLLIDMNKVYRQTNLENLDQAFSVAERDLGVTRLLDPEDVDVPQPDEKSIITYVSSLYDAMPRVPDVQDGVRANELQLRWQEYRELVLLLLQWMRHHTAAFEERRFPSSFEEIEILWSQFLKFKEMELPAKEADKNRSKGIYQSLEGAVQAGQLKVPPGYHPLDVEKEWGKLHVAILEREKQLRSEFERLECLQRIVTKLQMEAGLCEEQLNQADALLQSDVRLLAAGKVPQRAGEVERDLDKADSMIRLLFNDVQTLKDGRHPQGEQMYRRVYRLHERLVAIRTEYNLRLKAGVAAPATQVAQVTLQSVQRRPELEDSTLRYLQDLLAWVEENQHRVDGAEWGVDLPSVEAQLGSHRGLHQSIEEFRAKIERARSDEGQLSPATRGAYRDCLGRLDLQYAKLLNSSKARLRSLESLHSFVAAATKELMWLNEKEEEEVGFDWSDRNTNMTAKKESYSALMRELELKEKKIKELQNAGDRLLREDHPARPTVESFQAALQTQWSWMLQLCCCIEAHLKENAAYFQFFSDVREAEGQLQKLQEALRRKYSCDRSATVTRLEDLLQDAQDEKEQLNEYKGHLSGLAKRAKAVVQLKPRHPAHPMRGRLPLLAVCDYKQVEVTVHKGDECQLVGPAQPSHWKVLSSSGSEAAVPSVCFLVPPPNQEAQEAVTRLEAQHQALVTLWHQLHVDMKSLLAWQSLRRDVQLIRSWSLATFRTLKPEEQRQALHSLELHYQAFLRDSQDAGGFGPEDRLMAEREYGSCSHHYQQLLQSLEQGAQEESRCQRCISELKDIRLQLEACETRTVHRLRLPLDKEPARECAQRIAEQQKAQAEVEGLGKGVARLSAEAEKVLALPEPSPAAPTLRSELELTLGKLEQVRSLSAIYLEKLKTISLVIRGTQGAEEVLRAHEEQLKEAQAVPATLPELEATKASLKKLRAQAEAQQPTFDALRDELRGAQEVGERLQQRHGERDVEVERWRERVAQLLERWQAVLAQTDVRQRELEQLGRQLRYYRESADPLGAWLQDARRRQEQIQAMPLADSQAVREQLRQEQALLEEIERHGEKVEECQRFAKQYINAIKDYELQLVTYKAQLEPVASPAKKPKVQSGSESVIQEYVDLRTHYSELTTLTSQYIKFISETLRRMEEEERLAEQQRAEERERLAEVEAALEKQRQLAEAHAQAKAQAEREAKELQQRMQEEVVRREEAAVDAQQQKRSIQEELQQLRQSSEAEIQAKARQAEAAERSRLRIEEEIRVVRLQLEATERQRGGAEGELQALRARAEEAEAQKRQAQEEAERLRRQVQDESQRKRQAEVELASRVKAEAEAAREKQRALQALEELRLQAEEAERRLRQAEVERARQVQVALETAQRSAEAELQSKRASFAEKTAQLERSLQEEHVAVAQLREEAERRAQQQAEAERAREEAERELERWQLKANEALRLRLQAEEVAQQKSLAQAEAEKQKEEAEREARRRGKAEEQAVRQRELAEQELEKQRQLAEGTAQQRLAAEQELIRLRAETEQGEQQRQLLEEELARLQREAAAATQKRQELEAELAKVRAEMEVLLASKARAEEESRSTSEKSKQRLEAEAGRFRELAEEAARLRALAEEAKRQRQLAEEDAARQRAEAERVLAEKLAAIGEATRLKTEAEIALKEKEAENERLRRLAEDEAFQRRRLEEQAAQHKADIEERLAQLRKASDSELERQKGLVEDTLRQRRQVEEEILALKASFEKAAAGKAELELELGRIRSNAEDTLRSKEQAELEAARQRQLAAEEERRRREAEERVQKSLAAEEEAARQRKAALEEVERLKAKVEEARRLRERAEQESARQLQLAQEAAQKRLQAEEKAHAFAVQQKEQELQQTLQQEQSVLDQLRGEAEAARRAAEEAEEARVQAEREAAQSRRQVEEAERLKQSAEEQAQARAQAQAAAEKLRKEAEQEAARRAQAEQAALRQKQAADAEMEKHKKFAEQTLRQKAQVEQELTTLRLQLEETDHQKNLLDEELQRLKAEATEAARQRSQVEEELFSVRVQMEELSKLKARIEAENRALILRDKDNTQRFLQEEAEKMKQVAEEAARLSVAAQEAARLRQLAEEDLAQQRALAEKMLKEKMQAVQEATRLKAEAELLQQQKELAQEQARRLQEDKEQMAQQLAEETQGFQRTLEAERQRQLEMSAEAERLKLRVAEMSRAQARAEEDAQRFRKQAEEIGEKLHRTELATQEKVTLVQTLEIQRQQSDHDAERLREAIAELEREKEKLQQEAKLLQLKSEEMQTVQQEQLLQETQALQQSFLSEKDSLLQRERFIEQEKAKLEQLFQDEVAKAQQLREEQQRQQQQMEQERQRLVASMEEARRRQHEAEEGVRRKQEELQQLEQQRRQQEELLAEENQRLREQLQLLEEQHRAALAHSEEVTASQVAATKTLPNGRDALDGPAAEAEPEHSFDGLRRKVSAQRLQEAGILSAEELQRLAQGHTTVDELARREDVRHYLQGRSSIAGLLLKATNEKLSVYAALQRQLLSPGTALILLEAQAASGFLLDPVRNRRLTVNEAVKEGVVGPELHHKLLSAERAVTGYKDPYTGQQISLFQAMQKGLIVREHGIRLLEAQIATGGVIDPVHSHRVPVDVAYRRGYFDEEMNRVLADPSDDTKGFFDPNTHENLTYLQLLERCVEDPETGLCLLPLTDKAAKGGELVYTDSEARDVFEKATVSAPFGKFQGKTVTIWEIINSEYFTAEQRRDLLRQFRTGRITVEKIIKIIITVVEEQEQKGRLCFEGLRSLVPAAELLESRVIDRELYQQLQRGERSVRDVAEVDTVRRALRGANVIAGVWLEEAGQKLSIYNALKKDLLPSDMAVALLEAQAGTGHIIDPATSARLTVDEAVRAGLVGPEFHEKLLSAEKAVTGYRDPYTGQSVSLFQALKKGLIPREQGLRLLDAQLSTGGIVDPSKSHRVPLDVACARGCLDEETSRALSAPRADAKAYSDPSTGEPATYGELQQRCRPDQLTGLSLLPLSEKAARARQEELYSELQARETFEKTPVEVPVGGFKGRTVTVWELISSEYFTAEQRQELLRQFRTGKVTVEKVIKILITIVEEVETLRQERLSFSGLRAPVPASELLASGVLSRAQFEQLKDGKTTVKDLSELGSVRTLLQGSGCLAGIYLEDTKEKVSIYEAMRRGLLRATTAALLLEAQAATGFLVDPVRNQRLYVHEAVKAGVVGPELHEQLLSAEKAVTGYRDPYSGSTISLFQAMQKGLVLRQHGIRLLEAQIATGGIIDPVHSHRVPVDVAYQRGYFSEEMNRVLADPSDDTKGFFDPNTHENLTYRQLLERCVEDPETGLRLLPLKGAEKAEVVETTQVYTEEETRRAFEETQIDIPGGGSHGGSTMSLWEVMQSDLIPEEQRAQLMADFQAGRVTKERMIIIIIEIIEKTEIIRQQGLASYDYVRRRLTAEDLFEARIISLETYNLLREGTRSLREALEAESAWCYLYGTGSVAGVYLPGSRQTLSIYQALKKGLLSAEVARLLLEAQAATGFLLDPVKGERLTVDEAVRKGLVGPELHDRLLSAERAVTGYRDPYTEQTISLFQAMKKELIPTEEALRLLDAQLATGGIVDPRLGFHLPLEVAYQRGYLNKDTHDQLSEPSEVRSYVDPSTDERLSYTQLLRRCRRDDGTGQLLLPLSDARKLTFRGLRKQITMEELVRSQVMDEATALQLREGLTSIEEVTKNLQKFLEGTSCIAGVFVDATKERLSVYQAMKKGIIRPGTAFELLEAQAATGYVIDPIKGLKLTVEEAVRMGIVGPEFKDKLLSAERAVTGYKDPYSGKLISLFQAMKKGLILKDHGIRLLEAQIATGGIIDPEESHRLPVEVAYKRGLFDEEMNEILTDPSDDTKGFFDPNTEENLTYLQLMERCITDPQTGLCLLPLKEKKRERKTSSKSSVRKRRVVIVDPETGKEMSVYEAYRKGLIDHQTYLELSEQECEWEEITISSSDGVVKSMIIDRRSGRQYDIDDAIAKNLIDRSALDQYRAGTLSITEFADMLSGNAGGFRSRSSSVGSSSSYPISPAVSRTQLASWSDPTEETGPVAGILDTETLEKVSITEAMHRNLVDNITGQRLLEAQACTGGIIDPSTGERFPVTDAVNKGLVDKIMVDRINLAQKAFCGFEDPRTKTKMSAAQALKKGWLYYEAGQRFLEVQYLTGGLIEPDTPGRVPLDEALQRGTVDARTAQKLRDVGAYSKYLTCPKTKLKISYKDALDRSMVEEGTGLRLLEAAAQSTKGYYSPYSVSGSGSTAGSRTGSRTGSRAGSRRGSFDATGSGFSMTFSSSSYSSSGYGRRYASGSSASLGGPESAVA
Chain of UniProt P15328 (P15328 whole entry, looked up): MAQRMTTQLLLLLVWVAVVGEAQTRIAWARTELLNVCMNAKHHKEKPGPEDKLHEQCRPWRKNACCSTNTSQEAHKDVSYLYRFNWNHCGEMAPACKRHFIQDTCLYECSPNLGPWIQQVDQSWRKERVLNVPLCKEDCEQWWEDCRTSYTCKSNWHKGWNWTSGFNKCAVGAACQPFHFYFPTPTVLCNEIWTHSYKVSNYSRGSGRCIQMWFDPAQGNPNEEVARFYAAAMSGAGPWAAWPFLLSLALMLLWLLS
Chain of UniProt O00264 (O00264 whole entry): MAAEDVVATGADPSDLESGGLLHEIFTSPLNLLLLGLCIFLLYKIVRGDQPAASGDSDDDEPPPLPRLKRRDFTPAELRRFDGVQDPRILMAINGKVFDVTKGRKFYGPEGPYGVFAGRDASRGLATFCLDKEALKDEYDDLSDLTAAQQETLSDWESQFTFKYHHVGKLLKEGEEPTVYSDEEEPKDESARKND

Consider UniProt Q99653 (lysine site: K188), for which the “lysine labeling ratio R10:1” value was 1.18 (active).
Then “EZR (lysine site: K438) (UniProt P15311)”, with 3.51; and “EEA1 (lysine site: K583) (UniProt Q15075)”, with 3.77; and “PGRMC1 (lysine site: K105) (UniProt O00264)”, with 2.63.
Take “L1CAM (lysine site: K568) (UniProt P32004)”: the “lysine labeling ratio R10:1” value is 3.06.
On to “GPC1 (lysine site: K347) (UniProt P35052)”, for which the “lysine labeling ratio R10:1” value is 4.46.
Then “SPTBN1 (lysine site: K1021) (UniProt Q01082)”, with 6.62.
For “TLN1 (lysine site: K1171) (UniProt Q9Y490)”, the “lysine labeling ratio R10:1” value was 1.76 (active).
Take “FZD1 (lysine site: K273) (UniProt Q9UP38)”: the “lysine labeling ratio R10:1” value was 4.28.
The result for “RTN3 (lysine site: K998) (UniProt O95197)” reads 4.14.
The result for “ITGA1 (lysine site: K259) (UniProt P56199)” reads 4.65; that for “RPL5 (lysine site: K284) (UniProt P46777)”, 1.68 (active).
Then “APOB (lysine site: K1642) (UniProt P04114)”, with 2.17.
As to UniProt Q15149 (lysine site: K2846), the “lysine labeling ratio R10:1” value was 3.06.
On to “PRDX1 (lysine site: K199) (UniProt Q06830)”, for which the “lysine labeling ratio R10:1” value is 2.6.
Then “FOLR1 (lysine site: K46) (UniProt P15328)”, with 12.6.
Then “DNAJB1 (lysine site: K21) (UniProt P25685)”, with 1 (active); and “GGT1 (lysine site: K181) (UniProt P19440)”, with 1.46 (active).
With “VAPA (lysine site: K211) (UniProt Q9P0L0)”, the “lysine labeling ratio R10:1” value was 4.3.
The result for “PTPRJ (lysine site: K281) (UniProt Q12913)” reads 0.907 (active); that for “ANXA1 (lysine site: K287) (UniProt P04083)”, 2.78.
With “RAB13 (lysine site: K107) (UniProt P51153)”, the “lysine labeling ratio R10:1” value is 0.523 (active).
Consider UniProt O00487 (lysine site: K154), for which the “lysine labeling ratio R10:1” value is 0.527 (active).
The result for “PTBP1 (lysine site: K428) (UniProt P26599)” reads 3.97.
For the target “CALD1 (lysine site: K119) (UniProt Q05682)”, the “lysine labeling ratio R10:1” value was 2.67.
Take UniProt P62873 (lysine site: K15): the “lysine labeling ratio R10:1” value is 3.12.
The result for “HSPA8 (lysine site: K251) (UniProt P11142)” reads 1.57 (active); that for “SPTAN1 (lysine site: K2404) (UniProt Q13813)”, 1.94 (active).
The result for “RPS19 (lysine site: K115) (UniProt P39019)” reads 1.86 (active).
Then UniProt P61106 (lysine site: K193), with 3.57.
Turning to “CD55 (lysine site: K160) (UniProt P08174)”, the “lysine labeling ratio R10:1” value is 1.09 (active).
The result for “LDLR (lysine site: K596) (UniProt P01130)” reads 1.28 (active).
The result for “RPL5 (lysine site: K242) (UniProt P46777)” reads 5.69; that for “ALDOA (lysine site: K330) (UniProt P04075)”, 2.76.
With UniProt Q9NYQ7 (lysine site: K2131), the “lysine labeling ratio R10:1” value is 1.56 (active).
Then “FN1 (lysine site: K486) (UniProt P02751)”, with 2.59; and UniProt Q15149 (lysine site: K4205), with 1.51 (active).
Then “CACNA2D1 (lysine site: K842) (UniProt P54289)”, with 4.24; and “SPTAN1 (lysine site: K274) (UniProt Q13813)”, with 2.28.
With “LMO7 (lysine site: K794) (UniProt Q8WWI1)”, the “lysine labeling ratio R10:1” value was 2.02.
Then “ATP6AP1 (lysine site: K380) (UniProt Q15904)”, with 1.79 (active); and “RPL4 (lysine site: K106) (UniProt P36578)”, with 2.43.
As for “YWHAQ (lysine site: K80) (UniProt P27348)”, the “lysine labeling ratio R10:1” value was 3.11.
